In PubChem BioAssay (NCI):
This is part of a sample that, as a whole, favours compounds with a hit. Of some 83,000 tested, about 20% had one in any assay.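 Percent growth is the endpoint: 0 to 100 indicates growth inhibition (40 means 60% inhibition), 0 means no net growth, and negative values indicate cell death.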 Unmarked numbers belong to inactive results. Calls of active or inactive are those of the source. The calls were made as follows: active = growth percent below 10; inactive = the rest.

Tests used:
Experiment in all cases: NCI-60 one-dose screen, 48 h (100 = growth as untreated, 0 = no growth, -100 = all killed)
Conditions in all cases: 10 µM unless noted
[1] = system: HCT-15 colon
[2] = system: HT29 colon
[3] = system: SNB-75 CNS
[4] = system: SNB-19 CNS
[5] = system: U251 CNS
[6] = system: PC-3 prostate
[7] = system: LOX IMVI melanoma
[8] = system: SK-MEL-28 melanoma
[9] = system: UACC-62 melanoma

Compound	growth [1]	growth [2]	growth [3]	growth [4]	growth [5]	growth [6]	growth [7]	growth [8]	growth [9]
O=C1/C(=C/c2ccc(Br)cc2)COc2ccc(O)cc21	42.5%	28.9%	92.7%	87.3%	57%	77.4%	-1.48% (active)	97.7%	–
CCCNNC(=O)c1ccc(CNC(=O)/C=C/c2ccccc2)cc1	50.4% [2.5 µM]	10.8% [2.5 µM]	71.7% [2.5 µM]	54.5% [2.5 µM]	37.7% [2.5 µM]	43% [2.5 µM]	21.6% [2.5 µM]	36% [2.5 µM]	7.16% [2.5 µM] (active)
COC(=O)[C@H]1Cc2c([nH]c3ccccc23)[C@H](c2ccc3c(c2)OCO3)N1	100%	106%	74.8%	96.4%	96.8%	93.2%	93.6%	108%	88.1%
Oc1cccc2c1NCCC2	21.4%	79.5%	0.864% (active)	14.9%	14.7%	9.22% (active)	16.4%	49.5%	5.24% (active)
c1ccc2c(-c3cnn4cc(-c5ccc(N6CCNCC6)cc5)cnc34)ccnc2c1	-55.6% (active)	-76.9% (active)	-96.9% (active)	-57.8% (active)	-79% (active)	-12% (active)	-85.8% (active)	-90.7% (active)	–
Cc1nn(-c2ccccc2)c(Oc2ccccc2)c1/C=N/NC(=O)Cn1c(=O)sc2ccccc21	56.7%	46.8%	48.6%	61.1%	51.3%	44.5%	48.7%	87.5%	–
O=C1NCCN1/N=C/c1c(Cl)n(Cc2ccc(Cl)cc2)c2ccccc12	93.3%	111%	94.4%	107%	75.5%	89%	72.7%	112%	53.5%
O=c1cc(-c2nccc3c2[nH]c2ccccc23)c2cc(Cl)ccc2o1	24.3%	7.6% (active)	39.8%	43.7%	29.6%	30.7%	50.1%	64.6%	45.5%
C(=N\Nc1nnc2n1N=C(c1ccccc1)CS2)/c1ccc(OCc2ccccc2)cc1	97.4%	114%	108%	102%	97.6%	76.2%	95.8%	104%	89.8%
CS(=O)(=O)c1ccc(/C(=N/NC(N)=S)c2ccc(F)cc2)cc1	98.4%	107%	93.1%	99.9%	107%	103%	101%	114%	101%
FC(F)(F)c1cc(N2CCCCC2)nc(NCCCNc2ccnc3cc(Cl)ccc23)n1	53.2%	26.8%	71.9%	82.2%	67.4%	45.4%	65.8%	76.7%	61.9%
CC1(C)CCC[C@]23C(=O)O[C@](O)(C(=O)C4=C[C@@](C)(/C=C/CCCc5ccc6ccc7cccc8ccc5c6c78)CC[C@@]42O)[C@@H]13	-69.3% (active)	-69.5% (active)	-78.8% (active)	-95.5% (active)	-85.5% (active)	-48.8% (active)	-85.5% (active)	-86.6% (active)	-75.5% (active)
COc1ccc(-c2cc(-c3ccc(Nc4nc(Nc5ccc(Cl)cc5)nc(Nc5ccc(Cl)cc5)n4)cc3)no2)cc1	76.1%	78.9%	89.1%	107%	62.4%	60.5%	76.3%	89.7%	101%
CCN1CCN(C(=O)[C@]23CC[C@@H](C)[C@H](C)[C@@H]2C2=CC[C@@H]4[C@@]5(C)C/C(=C/c6ccncc6)C(=O)C(C)(C)[C@@H]5CC[C@@]4(C)[C@]2(C)CC3)CC1	-53.2% (active)	1.6% (active)	19.5%	47.3%	15.2%	19.3%	-95.3% (active)	-45.7% (active)	43.1%
CCN(CC)c1ccc(/C=N/NC(=O)c2ccccc2Nc2ccnc(C(F)(F)F)c2)c(O)c1	32.6%	37.7%	43.8%	20.1%	14.8%	36%	5.58% (active)	47.9%	19.4%
COc1cc2c(cc1-c1c(C)noc1C)ncc1nc(C3CCOCC3)n(C3CCC(OC(F)F)CC3)c12 (stereo not given)	33.2%	25.9%	12.9%	75.3%	75.8%	44.8%	24%	71.1%	25.4%
c1ccc2[nH]c(-c3ccc(-c4nccc5c4[nH]c4ccccc45)cc3)nc2c1	38.7%	4.38% (active)	64.9%	55.1%	24.2%	85.7%	10.8%	61.3%	-24% (active)
Cn1ncc(CC(=O)O)c1-n1nnc2cc(Cl)ccc2c1=O	107%	103%	81.1%	96%	103%	103%	103%	144%	94.8%
CC(C)(C)[C@H](OCc1cn([C@H]2C[C@@H](O)[C@@H](CO)O2)c(=O)[nH]c1=O)c1ccc(C#Cc2ccccc2)cc1[N+](=O)[O-]	69.8%	62.3%	67%	82.4%	68.9%	19.3%	84.7%	101%	66.9%
CC(=O)Oc1ccccc1C(=O)N(Cc1ccc2c(Cl)cc(Cl)c(O)c2n1)c1ccccc1	23.8%	89.4%	51.2%	42%	27.6%	34%	38.5%	58.3%	29.3%
Cc1c(C)c2c(c(C)c1OC(=O)CCC(=O)[O-])CCC(C)(CCCCCCCCCCC[P+](c1ccccc1)(c1ccccc1)c1ccccc1)O2 (stereo not given)	2.7% (active)	6.17% (active)	-31.5% (active)	-42.4% (active)	-70.1% (active)	-31.9% (active)	-91.4% (active)	-77.3% (active)	-54.1% (active)
Cn1cc(-c2nc(-c3c[nH]c4c(Cl)nccc34)cs2)c2ccccc21	98.6%	83.5%	108%	94.5%	86.3%	86.1%	102%	108%	97.5%
O=C(/C=C/c1ccco1)c1ccc(Nc2ccnc3cc(Cl)ccc23)cc1	59.7%	23.4%	105%	95.1%	56.5%	80.5%	76.6%	103%	108%
CN(C)CCOc1ccc(/C(=C(/CCCCCCCCCC[P+](c2ccccc2)(c2ccccc2)c2ccccc2)c2ccccc2)c2ccccc2)cc1	-88.7% (active)	-68.5% (active)	-88.7% (active)	-92.1% (active)	-75% (active)	-86% (active)	-89.9% (active)	-94.1% (active)	-82.7% (active)
Cc1ccc(Nc2nc(N)nc(N)c2N=O)cc1Cl	70.6%	64.3%	49.5%	97.5%	87%	70.8%	65.4%	93.5%	–
CSc1nn2c(-c3cc4cc(Br)ccc4oc3=O)ccnc2c1C#N	102%	114%	90.5%	105%	102%	105%	97.4%	105%	99.7%
